From PubChem
TDP1 inh: qHTS Assay for Inhibitors of Tyrosyl-DNA Phosphodiesterase (TDP1). recombinant TDP1, AlphaScreen DNA substrate cleavage. Potency, µM (highest dose often 130 µM), for inactives: at the highest dose activity change, negative = inhibition, hits mostly inhibitors. 350,000 tested, 0.28% active. AID 485290, 2010; also: % is scaled to controls: 0 for no effect and ±100 for the full control effect; nearly all actives have a fitted effect of over 40% in size
Target sequence (Q9NUW8 whole entry, looked up): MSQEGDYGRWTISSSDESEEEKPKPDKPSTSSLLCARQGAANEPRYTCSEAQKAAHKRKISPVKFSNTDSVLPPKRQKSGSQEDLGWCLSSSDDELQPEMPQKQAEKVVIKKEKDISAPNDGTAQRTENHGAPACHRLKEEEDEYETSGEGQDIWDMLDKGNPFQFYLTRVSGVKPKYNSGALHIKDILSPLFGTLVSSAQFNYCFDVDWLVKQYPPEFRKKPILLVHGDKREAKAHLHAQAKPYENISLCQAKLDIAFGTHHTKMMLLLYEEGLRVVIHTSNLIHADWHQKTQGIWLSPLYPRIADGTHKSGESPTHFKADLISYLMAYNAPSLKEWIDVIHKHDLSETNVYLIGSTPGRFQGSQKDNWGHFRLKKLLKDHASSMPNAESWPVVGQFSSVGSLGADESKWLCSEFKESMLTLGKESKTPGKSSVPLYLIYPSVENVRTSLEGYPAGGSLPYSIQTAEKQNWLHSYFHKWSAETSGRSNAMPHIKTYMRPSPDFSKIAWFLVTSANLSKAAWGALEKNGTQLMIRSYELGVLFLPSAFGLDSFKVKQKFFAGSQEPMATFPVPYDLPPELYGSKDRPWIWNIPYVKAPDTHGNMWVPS
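Tdp1 1 nM final; 15 min RT w/ cpd; substrate 15 nM, 5 min; beads 10 ug/ml, 10 min; AlphaScreen read. Neg ctrl: no enzyme.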
Tb PFK inh-1: qHTS Assay to Find Inhibitors of T. brucei phosphofructokinase; Potency, µM (doses to about 57.5 µM), without a hit: at the top dose activity, negative = inhibition, usual class: inhibitors; T. brucei PFK, ADP-Glo luminescence; 330,000 tested, 0.17% active; AID 485367, 2010;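 also: 0% = uninhibited 1x PFK enzyme wells and -100% = no-enzyme wells; nearly all actives have a fitted effect of over 60% in size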
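In TEA buffer at pH 8.0 with 5 mM MgCl2, enzyme (1.25 nM) converted F6P (0.5 mM) and ATP (0.1 mM) for 45 min at room temperature. ADP product was read by luciferase luminescence.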
Pin1 inh: qHTS Assay to Find Inhibitors of Pin1; Peptidyl-prolyl cis-trans isomerase NIMA-interacting 1 (Homo sapiens), Q13526; Pin1 FP peptide displacement, HiFluor488, 10 min; Potency, µM (titrated, usually from 115 µM), inactives show top-dose activity, negative = inhibition, most hits filed as inhibitors; 390,000 tested, 0.009% active; active = well fitted inhibition curve with a large enough effect in the polarisation, with a control signal flat, not every such curve was filed as active; inconclusive = small, poorly fitted or top-dose-only effect, or effect the other way, or a change in a side signal; inactive = no such curve, though single readings can be large or run the other way; the % refers to the polarisation; also: % is scaled to controls: 0 for no effect and ±100 for the full control effect
PLK1 PBD inh: qHTS for Inhibitors of PLK1-PDB (polo-like kinase 1 - polo-box domain): Primary Screen; Plk1 PBD binding of FITC phosphopeptide, fluorescence polarization; Potency, µM, without a hit: max response, negative = inhibition, hits mostly inhibitors; 360,000 tested, 2.8% active; also: series mostly up to about 57 µM; % is scaled to controls: 0 for no effect and ±100 for the full control effect; nearly all actives have a fitted effect of over 65% in size
ASM inhibitor: Inhibitors of Secretory Acid Sphingomyelinase (S-ASM): qHTS. Sphingomyelin phosphodiesterase (Homo sapiens), P17405. placental ASM, HMU-PC fluorogenic substrate, 60 min. Potency, µM (doses to about 57.5 µM), inactives show top-dose activity change, negative = inhibition, actives largely listed as inhibitors. 340,000 tested, 0.006% active
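Fluorescence read-out (Ex 386 nm, Em 447 nm) after stopping the reaction at pH 10. Enzyme: ASM from human placenta; substrate HMU-PC0, 9 uM final; 60 min, 37 °C. Compound preincubation 10 min, ambient temperature.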
VDR inh: Inhibitors of the vitamin D receptor (VDR): qHTS; Vitamin D3 receptor (Homo sapiens), P11473; 400,000 tested, 0.93% active; AID 504847, 2011; Potency, µM, inactives show max response, negative = inhibition, usual class: inhibitors; VDR-SRC2-3 peptide fluorescence polarization, 2 h; also: % is scaled to controls: 0 for no effect and ±100 for the full control effect
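Fluorescence polarization assay of small-molecule disruption of VDR binding to coregulator peptide SRC2-3. Compounds and controls pin-transferred, then read after 2 h incubation at ambient room temperature.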
TbPFK ATP: Tb PFK orthogonal confirmatory assay using ATP depletion (Kinase-Glo Plus) as an alternative measure of Tb PFK activity: Hit Validation. shares compounds with Tb PFK inh-1. Tb PFK enzyme, ATP depletion, Kinase-Glo Plus luminescence. Potency, µM (top dose mostly 57.5 µM), without a hit: at the top dose inhibition. 1,100 tested, 47% active. AID 504636, 2011; calls by dose curve; also: nearly all actives have a fitted effect of over 60% in size
Tb PFK inh-2: Inhibitors of T. brucei phosphofructokinase: Hit Validation. 1,100 tested, 41% active. Potency, µM (top dose mostly 57.5 µM), for inactives: at the top dose activity change, negative = inhibition, most hits filed as inhibitors. purified T. brucei PFK, ADP-Glo luminescence, 45 min. shares compounds with Tb PFK inh-1;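 also: plate controls were full PFK enzyme control for no effect and no enzyme control for full effect; nearly all actives have a fitted effect of over 60% in size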
Active calls of the source: *; ? = inconclusive; · = no result given; [ ] = dose if it differs, or a comment. Compounds with a hit are over-represented: about 3.1% of the library has one in this group of screens. Unless noted, calls follow the shape of the dose curve; as a rule, active = well fitted curve in the direction sought with a large enough effect; inconclusive = small, poorly fitted or top-dose-only effect, or another doubt; inactive = no such curve, though single readings can be large; an effect the other way counts as inactive or inconclusive. Potency is read from the fitted curve at half-maximal effect.

SMILES | TDP1 inh | Tb PFK inh-1 | Pin1 inh | PLK1 PBD inh | ASM inhibitor | VDR inh | TbPFK ATP | Tb PFK inh-2
O=C(Cc1ccc(Br)cc1)N/N=C/c1cccnc1 | 5% | 17µM* | -3% | -5% | 0% | 12% | 13µM* | ?
COc1cccc(CC(=O)Nc2ccc(S(=O)(=O)Nc3nccs3)cc2)c1 | 1% | 19µM* | 0% | 1% | 4% | 1% | 19µM* | ?
O=C(COC(=O)Cc1ccc(Cl)c(Cl)c1)NCc1ccco1 | 0% | ? | -3% | -1% | 5% | 7% | 13µM* | ?
COc1ccc(CC(=O)OCC(=O)NC2CC2)cc1 | 2% | 24µM* | 4% | -13% | 1% | -5% | ? | -7%
CC1=C[C@H]2[C@]3(O)C(C=C(CO)C[C@]2(O)C1=O)[C@@H]1C(C)(C)[C@]1(O)[C@H](O)[C@H]3C (some centres undefined) | 6% | · | · | · | · | 4% | · | ·
O=C(Nc1ccc(Cl)cc1)Nc1nccs1 | 0% | -9% | -5% | -3% | -3% | -9% | · | ·
COc1cc(/C=C/c2ccc3cccc([N+](=O)[O-])c3n2)ccc1OCC(=O)O | -14% | ? | -5% | -11% | 0% | 4% | -24% | 26%
O=C(O)CCC(=O)Nc1ccc(SSc2ccc(NC(=O)CCC(=O)O)cc2)cc1 | · | ? | -7% | 0.95µM* | 11% | ? | 8.5µM* | 17µM*
COc1cc2c(c3oc4cccc(O)c4c(=O)c13)C1C=CO[C@@H]1O2 (some centres undefined) | 3% | · | · | · | · | 0% | · | ·
O=C(Nc1cccc(-c2nnn(CC(=O)N3CCc4ccccc4C3)n2)c1)C1CCC1 | 4% | 24µM* | 18% | -4% | -7% | 5% | 13µM* | ?
O=C(COC(=O)/C=C/c1ccco1)Nc1ncc(C(F)(F)F)cc1Cl | 13µM* | 17µM* | ? | -25% | 3% | -6% | 11µM* | 13µM*
CN1CN(c2cccc([N+](=O)[O-])c2)CN=C1N[N+](=O)[O-] | 3% | 27µM* | 5% | -12% | -8% | 3% | ? | ?
O=C(NN=Cc1ccc(N(CCCl)CCCl)cc1Cl)c1cccnc1 | · | · | 3% | -2% | 58% | -3% | · | ·
Fc1ccc(NCc2cccnc2)cc1F | 5% | 24µM* | ? | -21% | 0% | -3% | 13µM* | 27µM*
Cc1ccc(S(=O)(=O)N(C(=O)c2ccncc2)c2ccc(OC(=O)c3ccncc3)c3ccccc23)cc1 | 8% | 17µM* | -1% | 9.5µM* | 11% | ? | 2.4µM* | 2.7µM*
CCCCCCCCCCCCCCCCn1cc[n+](CC(C)=O)c1 | 5% | ? | 17% | -20% | ? | -5% | -7% | -7%
Oc1ccc(/C=N/NP(=S)(c2ccccc2)c2ccccc2)cc1O | 8% | 4% | 3% | -3% | -5% | 4% | · | ·
O=C(NCc1ccco1)c1ccc2c(=O)n(Cc3ccco3)c(SCC(=O)N3CCCC3)nc2c1 | 35µM* | ? | ? | -29% | 5% | 6% | ? | ?
Nc1ncnc2c1ncn2[C@@H]1O[C@H](COP(=O)(O)OP(=O)(O)OP(=O)(O)O)[C@H]2OC3(O[C@H]21)C([N+](=O)[O-])=CC(=[N+]([O-])[O-])C=C3[N+](=O)[O-] (some centres undefined) | -6% | · | · | · | · | ? | · | ·
Oc1cc(-n2cccn2)c(O)cc1-n1cccn1 | 9% | 19µM* | -4% | ? | 0% | 6% | ? | ?
N#Cc1sc(NCc2ccccn2)nc1Cl | · | ? | -1% | 3% | 4% | -17% | ? | ?
Fc1cccc(NCc2cn3ccccc3n2)c1 | -1% | 12µM* | 2% | -20% | 0% | 14% | ? | -17%
CC(=O)Nc1ccc([As](=O)(O)c2ccc([N+](=O)[O-])cc2)cc1 | -1% | -2% | -5% | -10% | -3% | 16% | · | ·
NS(=O)(=O)c1ccc(NC(=O)Nc2ccc(C(F)(F)F)cc2)cc1 | 0% | ? | -8% | 2% | -13% | 6% | 6µM* | 13µM*
O=C(COC(=O)c1cc2c(s1)CCC2)Nc1ccc(F)cc1 | 35µM* | 11µM* | ? | -27% | 132% | -7% | ? | ?
SMILES | TDP1 inh | Tb PFK inh-1 | Pin1 inh | PLK1 PBD inh | ASM inhibitor | VDR inh | TbPFK ATP | Tb PFK inh-2
CCn1c(O)c(N=Nc2ccc(S(=O)(=O)N3CCOCC3)cc2)c(=O)n(CC)c1=S | 4% | 0% | -2% | -25% | -17% | -15% | · | ·
O=C(Nc1ccc(S(=O)(=O)NC2=NCCCCC2)cc1)c1ccc(Cl)c([N+](=O)[O-])c1 | 3% | ? | 0% | 4% | -12% | 14% | 13µM* | ?
c1ccc(OCCN2C3=NCCN3c3ccccc32)cc1 | 4% | 21µM* | 0% | -3% | 2% | 5% | 24µM* | ?
Cn1cccc1-c1cccnc1 | 26% | · | · | · | · | 3% | · | ·
C[C@H]1CO1 | 4% | · | · | · | · | -2% | · | ·
Cc1nn2c(=O)cc(N3CCNCC3)nc2s1 | · | · | 2% | · | · | · | · | ·
CN=C=O | 10% | · | · | · | · | · | · | ·
CC[C@]1(C2=NCCN2)Cc2ccccc2O1 | 2% | · | · | · | · | · | · | ·
NC(=O)c1ccsc1NC(=O)COC(=O)Cc1ccccc1 | 3% | ? | 2% | -9% | -1% | 6% | · | ·
O[C@H]1CCCC[C@H]1N1CCC(c2ccccc2)CC1 | -6%[56.1 µM] | · | · | · | · | 11% | · | ·
